From ChEMBL document CHEMBL3433997, “St. Jude Leishmania screening dataset” (2016)

Legend:
Assay type in all cases: functional
[1] = target: Solute carrier family 2, facilitated glucose transporter member 1 (Homo sapiens) (UniProt P11166); test: ST_JUDE_LEISH: Cytotoxicity at 2uM final concentration against transgenic Leishmania Mexicana promastigotes LmGLUT1 that are glucose transport deficient and complemented with the human glucose transporter GLUT1. Activity is measured by DNA content using SYBR green in vitro
[2] = target: Hexose transporter 1 (Plasmodium falciparum) (UniProt O97467); test: ST_JUDE_LEISH: Cytotoxicity at 2uM final concentration against transgenic Leishmania Mexicana promastigotes LmPfHT that are glucose transport deficient and complemented with the Plasmodium falciparum hexose transporter. Activity is measured by DNA content using SYBR green in vitro
[3] = target: Glucose transporter (Leishmania mexicana) (UniProt O61059); test: ST_JUDE_LEISH: Cytotoxicity at 2uM final concentration against transgenic Leishmania Mexicana promastigotes LmGT2 that are glucose transport deficient and complemented with the L. Mexicana glucose transporter 2. Activity is measured by DNA content using SYBR green in vitro

Chain of Solute carrier family 2, facilitated glucose transporter member 1 (Homo sapiens) (P11166 whole entry): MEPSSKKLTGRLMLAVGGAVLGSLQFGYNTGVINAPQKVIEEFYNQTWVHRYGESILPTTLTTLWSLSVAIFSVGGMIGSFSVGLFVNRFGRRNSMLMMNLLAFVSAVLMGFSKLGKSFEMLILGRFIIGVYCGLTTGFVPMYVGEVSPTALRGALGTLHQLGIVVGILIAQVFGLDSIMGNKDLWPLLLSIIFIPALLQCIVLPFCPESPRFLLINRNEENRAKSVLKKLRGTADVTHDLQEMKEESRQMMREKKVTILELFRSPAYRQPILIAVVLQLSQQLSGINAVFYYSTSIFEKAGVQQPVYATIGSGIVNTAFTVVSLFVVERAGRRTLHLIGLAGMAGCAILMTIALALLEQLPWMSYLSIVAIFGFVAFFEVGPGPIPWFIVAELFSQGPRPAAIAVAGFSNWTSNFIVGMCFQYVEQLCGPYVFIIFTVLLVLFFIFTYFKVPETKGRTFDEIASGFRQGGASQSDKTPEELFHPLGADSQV

Compound | inhibition [1] [%] | inhibition [2] [%] | inhibition [3] [%]
Clc1cc2c(Nc3ccc(Oc4ccccc4)cc3)ccnc2cc1-c1ccc(CNCCN2CCOCC2)o1 | -1.44 | -0.57 | -0.03
CN(C)CCOc1ccc2c(c1)CN(C)CC2c1ccccc1 (centres undefined) | 1.17 | 0.33 | 0.03
Cn1c(NCc2cc(F)cc3c2OCOC3)nc2cc(Nc3ccnc(Nc4cccc(CS(C)(=O)=O)c4)n3)ccc21 | -1.66 | 1.11 | 1.18
Cc1ccc(C(=O)Nc2ccc(Nc3ccnc4cc(-c5ccncc5)ccc34)cc2O)cc1 | -0.09 | -0.05 | 1.37
CC(C)(C)CC(C)(C)c1ccc(O)c(CNC2CCCCC2)c1 | 1.96 | 2.09 | -0.74
Cc1ccc(Nc2nc(C)cc(N3CCN(CCc4ccccc4)CC3)n2)cc1 | 3.08 | 3.31 | -1.99
c1cncc(CCNCc2ccc(-c3ccc(-c4nc5ccccc5[nH]4)s3)cc2)c1 | 8.43 | 6.34 | 0.7
Cn1cc(CN2CCCC(COC(c3ccc(F)cc3)c3ccc(F)cc3)C2)cn1 (centres undefined) | 2.32 | 1.9 | 1.84
CC(C)C[C@@H]1C(=O)N[C@H](C2Cc3ccccc3C2)C(=O)N1[C@@H](C(=O)O)c1ccc(F)cc1F | 1.91 | 2.13 | 0.39
Nc1ncc(-c2cccc(CCN3CCOCC3)c2)cc1-c1nc2cc(Br)ccc2[nH]1 | 14 | 9.95 | 11.8
Cc1csc(-c2nonc2NC(=O)COc2ccccc2C(C)C)n1 | 2.07 | -1.84 | 2.3
COc1ccc2nccc([C@H](O)CN3CCC(NCc4ccc5c(c4C)OCCO5)CC3)c2n1 | 41 | 59.7 | 69.1
OC(CNc1ccnc(Nc2cccc(Cl)c2)n1)c1ccc(C(F)(F)F)cc1 (centres undefined) | 9.21 | 7.14 | 5.22
Nc1ccc2nc(C=Cc3ccc(Cl)cc3)[nH]c2c1 | 3.56 | 3.93 | 5.14
CC1=C(C(=O)Nc2ccc(Cl)cc2)C(c2ccncc2)n2nc(C(F)(F)F)nc2N1 (centres undefined) | 3.72 | 2.96 | -2.29
Cc1ccc(-c2cc(C(=O)Nc3ccc(S(=O)(=O)N4CC(C)OC(C)C4)cc3)[nH]n2)c(O)c1 (centres undefined) | 3.32 | 2.68 | 3.48
O=C(Cn1c(CCc2cccc(F)c2F)nc(=O)c2ccccc21)N(CCCN1CCCC1)Cc1ccc(-c2ccc(C(F)(F)F)cc2)cc1 | 8.01 | 7.63 | 9.22

Compound | inhibition [1] [%] | inhibition [2] [%] | inhibition [3] [%]
Cc1ccc(Nc2nc(N)c3ccccc3n2)cc1 | 22 | 17.5 | 4.74
Clc1cc(Nc2ncnc3cc(C#C[C@H]4CCCN4)sc23)cc2nc(Cc3ccccc3)[nH]c12 | 1.94 | -0.56 | -1.61
CCOc1ccc2c(=NN=Cc3cc(OC)c(OC)cc3OC)cc(C)[nH]c2c1 | 3.1 | 2.65 | -1.87
N#Cc1cncc(-c2nc3c(N4CCC(Cc5ccccc5)CC4)cccc3n2C2CCNC2)c1 (centres undefined) | -0.31 | -0.39 | -0.61
CN1CCN(Cc2cccc(-c3ccc4c(Nc5ccc(Oc6ccccc6)cc5)ccnc4c3)c2)CC1 | 12.9 | 17 | 18.6
CCCNc1nc(Nc2ccccc2C)nc2ccccc12 | 38.1 | 33.5 | 13.8
CCn1cc(C=C2Oc3c(ccc(O)c3CN3CCCCC3)C2=O)c2cc(OC)ccc21 | 3.02 | 2.04 | -0.31
O=c1cc(NCCCNC2CCOc3c(Cl)cccc32)[nH]c2ccccc12 (centres undefined) | 0.96 | 1.67 | 2.03
CS(=O)(=O)CCNCc1cccc(-c2cc3nccc(Nc4ccc(Oc5ccccc5)cc4)c3cc2Cl)c1 | -1.75 | 0.05 | -0.97
CC(=O)c1ccc(N2CCN(CCC3(c4ccc(Cl)c(Cl)c4)COCN(C(=O)c4ccccc4)C3)CC2)cc1 (centres undefined) | 4.7 | 1.18 | -0.21
S=C(NCCCCCN1CCC(c2c[nH]c3ccccc23)CC1)Nc1cccc(I)c1 | 0.7 | 1.62 | -1.76
Cc1cccc2nc(-c3cccc(-c4ccc(NC(=O)C(=O)c5cccn5C)cc4)c3)[nH]c12 | 2.86 | 0.6 | -2.97
O=C(/C=C/c1ccc(Cl)c(Cl)c1)NCCCCCN1CCC(NC(=O)Nc2ccc(Cl)c(C(F)(F)F)c2)CC1 | 1.18 | 0.31 | 1.66
CNC(=O)CC(=O)NCCc1ccc(Cl)cc1 | -0.63 | 1.17 | 0.06
COc1ccc2nccc([C@@H](O)CN3CCC(NCc4cc5sccc5nc4C(F)(F)F)CC3)c2c1 | 3.75 | 1.89 | -4.21
CN(C)CC1CCCN1Cc1ccccc1-c1cnn(C)c(=O)c1Oc1ccc(F)cc1 (centres undefined) | 5.23 | 4.08 | 4.45
